SMN2 splice up: qHTS Assay for Enhancers of SMN2 Splice Variant Expression. HEK293 SMN2-luciferase splicing reporter, luminescence, 30-36 h. Potency, µM (top dose mostly 46.1 µM), inactives show at the highest dose activity change, positive = activation, usual class: activators. hit rate 2.8% among 210,000. AID 1458, 2008; also: % of control where 0% means no effect; nearly all actives have a fitted effect of over 55% in size
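HEK293 cells carry an SMN2 minigene-luciferase reporter in which exon 7 inclusion puts luciferase in frame. Cells were seeded at 2000 cells/well, attached for 10-12 hours, then exposed to compounds for 30-36 hours at 37C before ONE-Glo luminescence.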
FLuc counter: qHTS profiling assay for firefly luciferase inhibitor/activator using purifed enzyme and Km concentrations of substrates (counterscreen for miR-21 project); hit rate 6.9% among 360,000; Potency, µM (doses to about 57.5 µM), without a hit: top-dose activity change, negative = inhibition, most hits filed as inhibitors; Luciferin 4-monooxygenase (Photinus pyralis), P08659; purified FLuc, Km substrates, luminescence inhibition;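 also: plate controls were vehicle for no effect and reference inhibitor for full effect; nearly all actives have a fitted effect of over 55% in size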
Target sequence (P08659 whole entry, looked up): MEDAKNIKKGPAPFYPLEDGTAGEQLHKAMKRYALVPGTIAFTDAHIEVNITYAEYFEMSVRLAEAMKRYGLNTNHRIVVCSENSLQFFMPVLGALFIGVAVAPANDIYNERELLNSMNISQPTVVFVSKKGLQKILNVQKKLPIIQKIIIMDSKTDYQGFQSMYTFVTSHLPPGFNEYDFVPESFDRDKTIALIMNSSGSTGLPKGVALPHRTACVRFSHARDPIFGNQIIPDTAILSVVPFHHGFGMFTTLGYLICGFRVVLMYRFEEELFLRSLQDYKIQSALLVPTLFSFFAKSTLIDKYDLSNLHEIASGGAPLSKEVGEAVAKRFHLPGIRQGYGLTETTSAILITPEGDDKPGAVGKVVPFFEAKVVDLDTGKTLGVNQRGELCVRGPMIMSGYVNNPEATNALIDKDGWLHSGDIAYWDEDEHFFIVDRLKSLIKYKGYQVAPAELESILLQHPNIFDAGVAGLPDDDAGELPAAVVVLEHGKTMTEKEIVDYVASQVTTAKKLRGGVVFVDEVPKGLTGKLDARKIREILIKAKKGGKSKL
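Purified P. pyralis luciferase (10nM final) with 10uM D-luciferin and 10uM ATP (Km levels) in 50mM Tris acetate pH 7.5, 10mM Mg acetate, 0.01% Tween-20, 0.05% BSA; qHTS 6-point titration, ~60 µM downward; luminescence read.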
NPC1 prom act: qHTS Assay for NPC1 Promoter Activators | Huh7 NPC1 promoter luciferase reporter, 24 h | hit rate 2.4% among 320,000 | Potency, µM (top dose mostly 9.22 µM), for the others: at the highest dose activation, most hits filed as activators; also: % of control where 0% means no effect; nearly all actives have a fitted effect of over 60% in size
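In 1536-well qHTS, Huh7 cells harboring an NPC1 promoter–luciferase construct received compound for 24 h; activation was quantified by luminescence following luciferase reagent addition.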
ELG1 genotox: qHTS screen for small molecules that induce genotoxicity in human embryonic kidney (HEK293T) cells expressing luciferase-tagged ELG1. HEK293T ELG1-luciferase reporter, luminescence, 16 h. Potency, µM (titrated, usually from 46 µM), without a hit: top-dose activity change, positive = activation, hits mostly activators. hit rate 1.3% among 330,000; also: % of control where 0% means no effect; nearly all actives have a fitted effect of over 60% in size
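Step 1: seed 2,000 HEK293T ELG1-luciferase cells per well. Step 2: add compound or DMSO, incubate 16 hr at 37 °C. Step 3: ONE-Glo, 30 min at room temperature, read luminescence.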
Rab9 prom act: qHTS Assay for Rab9 Promoter Activators; Huh7 Rab9 promoter-luciferase reporter, luminescence, 24 h; hit rate 2.8% among 320,000; Potency, µM (titrated, usually from 9.22 µM), without a hit: at the highest dose activation, negative = inhibition, hits mostly activators; also: % of control where 0% means no effect; nearly all actives have a fitted effect of over 60% in size
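Using Huh7 cells stably transfected with Rab9 promoter–luciferase, compounds were incubated 24 h at 37 °C, 5% CO2; luciferase luminescence was read 10 min after reagent addition.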
* hit, by the source's call; ? = inconclusive; nt = no result shown; [ ] = remark or other dose. A selection: hits, their analogues and other compounds. The true share with any hit is near 7.4%. Calls follow the shape of the dose curve; as a rule, active = well fitted curve in the direction sought with a large enough effect; inconclusive = small, poorly fitted or top-dose-only effect, or another doubt; inactive = no such curve, though single readings can be large; an effect the other way counts as inactive or inconclusive. Potency is read from the fitted curve at half-maximal effect.

SMILES | SMN2 splice up | FLuc counter | NPC1 prom act | ELG1 genotox | Rab9 prom act
CCOC(=O)c1cccc(NC(=O)/C=C/c2ccc([N+](=O)[O-])cc2)c1 | -56.0% | 2.69µM* | 3.0% | 2.1% | 8.0%
CC(c1ccccc1)N1C(=O)c2ccc(C(=O)Nc3ccc(Br)cc3C(=O)O)cc2C1=O (centres undefined) | nt | 2.0% | 0.4% | -9.4% | -1.9%
CC1=NN(C(N)=S)C(=O)C1N=Nc1ccc(Cl)cc1Cl (centres undefined) | nt | 23.9µM* | 3.16µM* | ? | 4.47µM*
O=C(Cc1ccc(F)cc1)NCCc1csc(-c2cccc(F)c2)n1 | nt | -3.5% | nt | nt | nt
O=C(O)CCNc1ncnc2nc[nH]c12 | -3.2%[9.22 µM] | nt | nt | nt | nt
CCN(CC)C(=O)c1sc(NC(=O)c2ccc(Br)o2)c(C(=O)OC)c1C | -17.3% | -13.3% | -0.1% | -1.7% | -8.1%
Cc1cccc(/C(N)=N/OC(=O)C23CC4CC(CC(C4)C2)C3)c1 | -30.0% | 4.26µM* | 19.3% | ? | ?
C=CC(=O)CC | 6.4% | nt | nt | nt | nt
COc1ccc(CN2CCNC(=O)C2CC(=O)NCC2CCOCC2)c(F)c1 (centres undefined) | nt | 1.7% | -6.7% | -0.4% | 2.5%
CCc1ccc(-c2ccc(SCC(=O)Nc3nnc(C)s3)nn2)cc1 | 12.6µM* | 0.301µM* | 2.24µM* | ? | 1.26µM*
Cc1cccc(Nc2cc(C)nc3nc(-c4ccccc4)nn23)c1 | -6.0% | -7.5% | nt | nt | nt
COc1ccccc1C(=O)NCCC(=O)NCC(c1ccccc1)N(C)C (centres undefined) | nt | 13.5µM* | 2.2% | 6.3% | -2.0%
Cc1ccc(-n2nnc3ccccc3c2=O)cc1C | 14.1µM* | 1.7%[2.3 µM] | ? | ? | 3.55µM*
CC(C)(C)OC(=O)NCCCCC1=CC2=CC(=O)C(C)(OC(=O)C3CCCC3)C(=O)C2=CO1 (centres undefined) | 15.1% | nt | nt | nt | nt
COc1cccc(-c2cc(C(=O)N3CCN(c4ccc(F)cc4)CC3)no2)c1 | 7.6% | -16.5% | 0.0% | 12.8% | ?
COc1ccc(N(/N=C2\Sc3ccccc3C2=O)C(C)=O)cc1 | 15.8µM* | 12µM* | 10.5% | ? | ?
NC(=O)[C@H]1CC2(CC(c3cccc(NC(=O)COc4ccc(Cl)cc4)c3)=NO2)CN1C(=O)[C@H]1CCC(=O)N1 (some centres undefined) | nt | 12µM* | -0.8% | 2.3% | -7.8%
COCCCN=C1NN=C(c2cc(C)n(Cc3ccccc3Cl)c2C)CS1 | ? | 12µM* | -4.1% | ? | 23.1%
Cc1ccc(S(=O)(=O)N(CC(=O)N2CCc3ccccc3C2)c2ccc(C)c(C)c2)cc1 | 18.3% | 2.7% | nt | nt | nt
Cn1c(COc2ccccc2Br)nc2ccccc21 | nt | 6.75µM* | 2.51µM* | 10.3µM* | ?
CCN(c1cc(C)cc(C)c1)S(=O)(=O)c1nnc(NC(=O)c2cccc(F)c2)s1 | nt | -4.1% | nt | nt | nt
Cc1ccc2nc(SCC(=O)c3ccc4c(c3)OCO4)[nH]c2c1 | -7.1% | ? | 9.4% | 6.1% | 5.1%
COc1ccccc1NC(=O)COC(=O)C1C2CC3OC(=O)C1C3C2 (centres undefined) | nt | 15.1µM* | 0.2% | -2.8% | 5.4%
NC(=O)c1ccsc1NC(=O)C1CCCCC1 | -15.9% | -20.5% | 6.6% | 15.0% | -7.2%
Cc1ccc(NC(=O)c2cccc(C(=O)Nc3ccc(C)c(C)c3)n2)cc1C | nt | ? | 0.4% | -4.3% | 10.4%
SMILES | SMN2 splice up | FLuc counter | NPC1 prom act | ELG1 genotox | Rab9 prom act
COc1cc(C(=O)Nc2ccc3c(c2)ncn3C)cc(OC)c1OC | nt | ? | -27.3% | ? | -24.7%
Cc1cc(N2CCN(C(=O)c3ccco3)CC2)n2ncnc2n1 | 6.9% | -1.5% | -1.9% | 3.4% | 0.9%
Cc1nc(NC(=O)/C=C/c2ccccc2)sc1C(=O)N(C)C | 41.3% | 13.5µM* | 24.0% | 16.1% | ?
O=C(CCCN1C(=O)c2ccccc2C1=O)Nc1nnc(C2CC2)s1 | 1.6% | 2.6% | -3.6% | 0.7% | -0.1%
COc1ccc(/C=C2/CCOC2=O)cc1 | -2.7% | -18.0% | 5.6% | 1.9% | -3.3%
COc1ccccc1CNC(=O)c1cc(-c2cccnc2)nc2ccccc12 | -10.1% | -14.9% | -1.0% | -11.3% | -3.3%
O=C(Cc1csc(NC(=O)Nc2cccc(Cl)c2)n1)NCc1cccnc1 | nt | 6.75µM* | 11.2% | -8.3% | 13.9%
CNC(=O)COc1ccc(Nc2nnc(-c3ccc(C)c(S(=O)(=O)NC(C)(C)C)c3)c3ccccc23)cc1 | -33.0% | 15.1µM* | nt | nt | nt
COc1ccc(S(=O)(=O)N2CCCCCC2)cc1C(=O)Nc1ccc(C(=O)N(C)C)cc1 | nt | 0.9% | 7.0% | 1.5% | -9.5%
c1ccc(C[n+]2cccc(-c3cc4ccccc4[nH]3)c2)cc1 | -12.6%[9.22 µM] | nt | nt | nt | nt
O=C(NCCc1ccccc1)c1ccc([N+](=O)[O-])cc1 | 11.2µM* | 3.01µM* | 0.398µM* | ? | 0.447µM*
O=C(N/N=C/c1cc(Br)c(Br)o1)c1ccc2c(c1)OCCO2 | nt | 12µM* | ? | 4.6% | 2.51µM*
Cc1ccccc1C(=O)N=c1sccn1C | -9.6% | -16.9% | 8.8% | 18.3% | 15.5%
Cc1ccnc(NC(=O)CNC(=O)c2ccc(Br)o2)c1 | nt | ? | 6.1% | 16.4µM* | -7.5%
CCN=C1NN=C(c2cc(C)n(CCc3ccccc3)c2C)CS1 | -43.2% | -16.1% | 3.3% | ? | -0.9%
CC(C)(C)c1ccc(C(=O)CSc2n[nH]c(=O)[nH]c2=O)cc1 | -26.2% | 12µM* | 4.5% | 8.0% | 6.6%
CCOc1ccc(C(=O)Nc2ccc(-c3nc4cc(C)ccc4o3)cc2)cc1 | nt | -13.6% | nt | nt | nt
Cc1ccc(NC(=O)c2ncc(Cl)c(Cl)c2Cl)cc1C | ? | -15.0% | -3.4% | ? | 2.82µM*
Cc1csc(Nc2ccc(Cl)cc2)n1 | ? | 12µM* | ? | ? | ?
Cc1cccn2c(=O)c(C=O)c(N3CCSCC3)nc12 | nt | 4.2% | -4.1% | 5.2% | -2.4%
CCC(C)NC(=O)CN1C(=O)c2cccnc2Oc2ccc(C)cc21 (centres undefined) | nt | -0.8% | nt | nt | nt
O=C(COC(=O)c1ccccn1)Nc1nc(-c2cccc([N+](=O)[O-])c2)cs1 | nt | -2.1% | 1.6% | 0.6% | -1.5%
O=c1ccc2[n+]([O-])c3ccc(O)cc3oc-2c1 | nt | 15.1µM* | 1.7% | -9.7% | -0.4%
Cc1ccc(OCCn2c(=O)n(C)c3ccccc32)cc1 | nt | 10.7µM* | 3.16µM* | ? | 2.82µM*

Bioassay records (PubChem BioAssay)
